Compound activity: PubChem, National Center for Advancing Translational Sciences (NCATS)
IL-1B inflam inh = inflammasome signaling inhibition, IL-1 beta readout; 360,000 compounds, 4.7% hits; activity change, % at 57.5 µM; THP-1 LPS/ATP IL-1B secretion, AlphaLISA, 16 h; hits give low values; in the data active = activity change below about -50%; inconclusive = mostly about -30% to -49%
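THP-1 cells pretreated 1 hr with compounds (up to 57.5 uM final), then stimulated with LPS (250 ng/mL final) plus ATP (1.25 mM final); secreted IL-1B measured by AlphaLISA after 16 hr, decreased signal indicating inhibition.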
12-LOX inh = ALOX12 (human) lipoxygenase inhibition | purified 12hLO, xylenol orange hydroperoxide absorbance | 580,000 compounds, 1.1% hits | Potency, µM (top dose mostly 108 µM), without a hit: top-dose activity change, negative = inhibition, actives largely listed as inhibitors; note: potency is the fitted concentration of half-maximal effect
Target sequence (P18054 whole entry, looked up): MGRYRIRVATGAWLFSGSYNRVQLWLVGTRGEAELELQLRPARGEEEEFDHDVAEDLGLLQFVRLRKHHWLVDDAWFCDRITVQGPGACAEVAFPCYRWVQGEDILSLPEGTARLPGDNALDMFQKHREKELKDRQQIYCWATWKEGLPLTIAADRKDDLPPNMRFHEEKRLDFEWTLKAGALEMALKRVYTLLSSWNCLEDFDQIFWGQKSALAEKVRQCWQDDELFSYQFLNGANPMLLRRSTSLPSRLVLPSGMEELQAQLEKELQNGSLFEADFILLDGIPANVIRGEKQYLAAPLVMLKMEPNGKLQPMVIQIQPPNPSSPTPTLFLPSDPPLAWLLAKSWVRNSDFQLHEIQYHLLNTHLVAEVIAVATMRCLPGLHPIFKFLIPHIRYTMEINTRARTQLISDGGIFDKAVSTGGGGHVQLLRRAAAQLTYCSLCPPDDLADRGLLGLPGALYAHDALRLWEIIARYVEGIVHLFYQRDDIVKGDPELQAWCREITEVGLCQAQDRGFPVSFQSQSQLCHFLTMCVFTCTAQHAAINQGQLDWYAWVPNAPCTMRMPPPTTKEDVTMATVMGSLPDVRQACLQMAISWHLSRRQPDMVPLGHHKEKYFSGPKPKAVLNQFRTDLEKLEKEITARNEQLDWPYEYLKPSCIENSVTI
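Purified human 12hLO (150 nM final) in 25 mM Hepes, 0.01% Triton X-100, pH 7.0 was preincubated 15 min at room temperature with compound. Then 40 uM arachidonic acid was added, 30 min. Hydroperoxide was read by Fe-XO absorbance ratio 573/405 nm.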
HT1080-NT tox = kills 2HG-producing HT-1080-NT fibrosarcoma cells; HT-1080-NT fibrosarcoma viability, CellTiter-Glo ATP luminescence, 48 h; Potency, µM (titrated, usually from 46.1 µM), for the others: at the highest dose activity, negative = less viability, hits mostly cytotoxic; 360,000 compounds, 1.6% hits; AID 686970;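 note: NT is the 2HG producing partner of a matched IDH1 knockdown line; potency is the fitted concentration of half-maximal effect; 0% = DMSO-treated cells and -100% = media-only wells without cells; nearly all actives have a fitted effect of over 55% in size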
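750 cells/well, RPMI + 5% FBS; 2 h settle, compound pin-transfer, 48 h at 37 degrees C. CellTiter-Glo 10 min RT, luminescence. Normalized to DMSO and media-only wells.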
HT1080 IDH1KD tx = HT-1080 IDH1 knockdown cell toxicity (counter line); HT-1080 IDH1 knockdown viability, ATP luminescence, 48 h; AID 686971; Potency, µM (series often up to 46.1 µM), for inactives: at the top dose activity, negative = toxicity, actives largely listed as cytotoxic; 360,000 compounds, 2% hits;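 note: potency is the fitted concentration of half-maximal effect; 0% = DMSO wells and -100% = cell-free medium wells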
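IDH1KD HT-1080 cells, 750/well, RPMI + 5% FBS; compound pinned after 2 h settling; 48 h, 37 °C; CellTiter-Glo luminescence; % activity normalised to DMSO and no-cell wells; curves fitted, classed by r2 and efficacy.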
DT40 TDP1 CPT = growth inhibition of DT40 Tdp1-/-;hTDP1 cells with camptothecin (screen for TDP1 inhibitors). Potency, µM (series often up to 46.2 µM), without a hit: at the top dose activity change, negative = growth inhibition, hits mostly inhibitors. 420,000 compounds, 12% hits. chicken DT40 Tdp1-/-;hTDP1 cells + 20 nM CPT, ATP luminescence, 48 h. AID 686979; note: potency is the fitted concentration of half-maximal effect; nearly all actives have a fitted effect of over 55% in size
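Cell growth measured by CellTiter-Glo luminescence after a minimum 48 h, 37 C compound exposure with 20 nM CPT in Tdp1-knockout DT40 cells stably expressing hTDP1, seeded 400/well; qHTS titration format.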
TDP1 cell noCPT = qHTS for Inhibitors of human tyrosyl-DNA phosphodiesterase 1 (TDP1): qHTS in cells in absence of CPT | DT40 Tdp1-/- hTDP1 cells, no CPT, ATP luminescence, 48 h | Potency, µM (highest dose often 46.2 µM), for inactives: at the highest dose activity change, negative = growth inhibition, most hits filed as inhibitors | 420,000 compounds, 15% hits; note: potency is the fitted concentration of half-maximal effect; nearly all actives have a fitted effect of over 55% in size
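Chicken DT40 Tdp1-/- cells complemented with human TDP1, screened without camptothecin (DMSO vehicle only), 400 cells/well. Compounds pin-transferred, cells incubated at 37 °C for at least 48 hr. Growth read as ATP-dependent luminescence (CellTiter-Glo, 30 min at RT).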
* marks the source's active call; other numbers are inactive results; ? = inconclusive; . = not tested or not shown; ! = not confirmed by another sample. The sample as a whole holds a higher share of hits than the screen did. Unless noted, calls come from the whole dose curve; as a rule, active = well fitted curve in the direction sought with a large enough effect; inconclusive = small, poorly fitted or top-dose-only effect, or another doubt; inactive = no such curve, though single readings can be large; an effect the other way counts as inactive or inconclusive. Unless noted, % is set by controls: 0 for no effect and ±100 for the full control effect.

SMILES	IL-1B inflam inh	12-LOX inh	HT1080-NT tox	HT1080 IDH1KD tx	DT40 TDP1 CPT	TDP1 cell noCPT
COc1cccc2cc(-c3cc(=O)oc4c(C)c(C)ccc34)oc12	.	-23%	.	.	.	.
C=CCN1CCc2c(cc(O)c(O)c2Br)[C@@H](c2ccccc2)C1	106	?	?	?	?	7.3µM*
CS(=O)(=O)N(CC(=O)NCCc1ccccc1)c1cc(C(F)(F)F)ccc1Cl	.	0%	.	.	-27%	-29%
CCOC(=O)C1=C(CS(=O)(=O)c2ccc(Br)cc2)NC(=O)NC1c1ccccc1 (stereo not given)	.	-22%	.	.	21µM*	?
CC(C)C(C)(C#N)NC(=O)CSc1ncnc2sc(-c3ccccc3)cc12 (stereo not given)	-9	-8%	13µM*	-5%	?	?
NCCNC(=O)c1c(NC(=O)c2ccccc2)sc2c1CCCC2	-92*	-7%	-23%	?	?	?
COC(=O)c1[nH]c2c(c1C)C(=O)CC(c1cccc(OC)c1)C2 (stereo not given)	5	-1%	0.73µM*	0.92µM*	1.5µM*	1.3µM*
CC(C)NC(=O)c1cccc2c1-c1ccccc1C2=O	-1	-2%	3%	12%	-16%	0%
CC(=O)Nc1ccc(CNC2CCCc3ccccc32)cc1 (stereo not given)	.	-30%	.	.	.	.
O=[N+]([O-])c1cc(S(=O)(=O)N2CCCCC2)ccc1NCc1cccc(Cl)c1	-18	-4%	-1%	?	-16%	29µM*
CCOc1ccc(C(=O)c2ccc(OCC)c(N)c2)cc1N	?	8%	-1%	-18%	?	29µM*
CCOC(=O)c1cc(-c2ccc(F)cc2)n(CCC(=O)NC2CCN(Cc3ccccc3)CC2)c1C	?	-29%	?	?	16µM*	15µM*
COc1ccc(NC(=O)CN(C)C(=O)c2cc(-c3ccc(OC)cc3)nc3ccccc23)cc1	?	-16%	-21%	-11%	?	?
O=C(O)c1cccc(-n2sc3ccccc3c2=O)c1	-107*	11µM*	-2%	-1%	?	?
COc1cccc(-c2nnc(-c3ccc(C(F)(F)F)cc3)o2)c1OC	?	0%	3%	11%	?	21µM*
CC(=O)N1CCN(C(=O)CNc2cc(C(F)(F)F)ccc2OCC(F)(F)F)CC1	-57*	0%	1%	9%	-6%	-12%
COc1ccc(SCC(=O)Nc2ccc(N3CCN(C)CC3)c(F)c2)cc1	33	-11%	-16%	-13%	-19%	?
CC(C)N1C(=O)[C@@H]2[C@@H](CCN2C(=O)CSCC(=O)O)N(Cc2cccc(F)c2)C1=O	.	35µM*	.	.	.	.
CCN(CC)CCOC(=O)c1ccc(NC(=O)Cn2ncc3c([nH]c4ccc(C)cc43)c2=O)cc1	.	?	.	.	4.1µM*	3.3µM*
COc1ccc(C2=Nc3ccc(F)cc3NC(c3cccc(C(F)(F)F)c3)=N2)cc1	.	-24%	.	.	23µM*	?
CC(C)(C)c1ccc(C(=O)Nc2ccccc2F)cc1	.	-6%	.	.	.	.
COc1cc(NC(=O)CSc2nc3cc(C)[nH]c3c(=O)n2C)cc(OC)c1OC	.	-6%	.	.	.	.
CCCCCCCn1c(CN2CCN(c3ccccc3)CC2)nc2c1c(=O)n(C)c(=O)n2C	.	7%	.	.	.	.
Cc1ccc(Cl)cc1N(C)C(=O)c1cnc(N2CCOCC2)c2ccccc12	.	1%	.	.	?	?
COc1cccc(C2(c3cccc(OC)c3)CC2C(=O)Nc2ccc(F)cc2)c1 (stereo not given)	4	-22%	6%	11%	1%	-25%
SMILES	IL-1B inflam inh	12-LOX inh	HT1080-NT tox	HT1080 IDH1KD tx	DT40 TDP1 CPT	TDP1 cell noCPT
Cc1ccc(NNC(=O)c2cc(C(C)(C)C)nn2Cc2ccccc2)cc1	?	?	-8%	-10%	-18%	?
CCc1ccc(-c2cc(C(=O)NN3CCOCC3)c3ccccc3n2)cc1	-19	12%	-1%	-2%	8.2µM*	1.3µM*
Cc1c(O)nc(SC2CC(=O)N(c3cc(Cl)cc(Cl)c3)C2=O)[nH]c1=O (stereo not given)	11	5.6µM*	20%	18%	12%	-6%
CCn1nc(C(=O)NC(CC(=O)OC)c2ccc(F)cc2)c2ccccc2c1=O (stereo not given)	.	-7%	.	.	.	.
CCN1C(=O)[C@H]2[C@@H](c3ccc(C(F)(F)F)cc3)N[C@]3(CCCN(CC4CCCCC4)C3=O)[C@H]2C1=O	?	?	-7%	8%	?	?
CCOC(=O)C1=CCN(S(=O)(=O)c2ccccc2C)C1c1cccc(F)c1 (stereo not given)	50	-15%	5%	-18%	?	16µM*
Cc1ccccc1-n1nnnc1SCC(=O)N(Cc1ccco1)C1=CCCCC1	.	8.9µM*	.	.	.	.
Cc1nc2cc(NS(=O)(=O)c3ccccc3Cl)ccc2o1	.	-7%	.	.	.	.
CC1=CC(C)(C)Nc2ccc(OC(=O)CCN3C(=O)c4ccccc4C3=O)cc21	-99*	-1%	?	?	3.3µM*	3.7µM*
COCCOC(=O)C1=C(C)NC(=O)NC1c1c(F)cccc1Cl (stereo not given)	5	1%	9%	8%	-1%	2%
CCCn1c(C)cc(C(=O)CN2C(=O)NC3(CCCCCC3)C2=O)c1C	31	-3%	0%	1%	10µM*	6.5µM*
C/C(=N/N=C(c1ccccc1)c1ccccc1)c1cccnc1	.	4%	.	.	.	.
C#CCN1CCC(C(=O)NCCNC(=O)C2CC2)CC1	.	-37%	.	.	.	.
CCC1(C)CC2(CCCN(CCC(=O)c3ccccc3)C2)CCO1 (stereo not given)	1	-5%	3%	5%	3.7µM*	3.3µM*
Cc1ccc(NS(=O)(=O)c2ccc(C(=O)N3CCN(c4ncccn4)CC3)cc2)cc1	-1	-25%	0%	2%	?	7.3µM*
